Data: PubChem BioAssay AID1159580 (chemical genetic matrix, 2015)
Out of some 5,500 compounds screened, about 2,000 (36%) were called active. Roughly 18% stayed inconclusive and do not appear here. Rule as the data show it: active = normalized growth mostly below about 0.91 (no sharp cut-off); inconclusive = no clear call, values can overlap the other calls; inactive = mostly above about 0.92. The list shows a part of the results.

Experiment: chemical genetic growth profiling, strain panel (AID 1159580);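 also: tested at 20 µM; growth read once vehicle control cultures reached saturation at 30 °C; 1 = growth at the plate median or of vehicle wells; lower values mean less growth of the strain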
Conditions: growth OD

Measured: normalized growth

COc1ccc(OC)c(C(O)CNC(=O)CN)c1 (stereo not given)
inactive: S. cerevisiae deletion strains, locus YKL009W, strain mrt4, stronger effect = lower value 0.969 | S. cerevisiae deletion strains, locus YKL068W, stronger effect = lower value 0.985 | S. cerevisiae deletion strains, locus YKL085W, strain MDH1 (second series), stronger effect = lower value 0.984 | S. cerevisiae deletion strains, locus YKL085W, strain MDH1, stronger effect = lower value 0.984 | S. cerevisiae deletion strains, locus YKL160W, strain elf1, stronger effect = lower value 1 | S. cerevisiae deletion strains, locus YKL190W, strain CNB1, stronger effect = lower value 0.984 | S. cerevisiae deletion strains, locus YKR001C, strain vps1, stronger effect = lower value 0.96 | S. cerevisiae deletion strains, locus YKR026C, strain gcn3, stronger effect = lower value 1.01 | S. cerevisiae deletion strains, locus YKR091W, strain srl3, stronger effect = lower value 0.996 | S. cerevisiae deletion strains, locus YLL001W, strain dnm1, stronger effect = lower value 1.01 | S. cerevisiae deletion strains, locus YLL026W, stronger effect = lower value 0.999 | S. cerevisiae deletion strains, locus YLL041C, strain sdh2, stronger effect = lower value 0.995 | S. cerevisiae deletion strains, locus YLR027C, strain aat2, stronger effect = lower value 1 | S. cerevisiae deletion strains, locus YLR039C, strain RIC1, stronger effect = lower value 0.966 | S. cerevisiae deletion strains, locus YLR058C, strain SHM2, stronger effect = lower value 0.976 | S. cerevisiae deletion strains, locus YLR102C, strain apc9, stronger effect = lower value 0.982 | S. cerevisiae deletion strains, locus YLR113W, strain HOG1, stronger effect = lower value 1.05 | S. cerevisiae deletion strains, locus YLR221C, strain rsa3, stronger effect = lower value 1 | S. cerevisiae deletion strains, locus YLR258W, strain gsy2, stronger effect = lower value 1 | S. cerevisiae deletion strains, locus YLR262C, strain YPT6 (second series), stronger effect = lower value 1.01 | S. cerevisiae deletion strains, locus YLR262C, strain YPT6, stronger effect = lower value 0.956 | S. cerevisiae deletion strains, locus YLR268W, strain sec22, stronger effect = lower value 0.996 | S. cerevisiae deletion strains, locus YLR320W, strain mms22, stronger effect = lower value 1.03 | S. cerevisiae deletion strains, locus YLR330W, strain CHS5, stronger effect = lower value 1 | S. cerevisiae deletion strains, locus YLR342W, strain FKS1 (second series), stronger effect = lower value 1.04 | S. cerevisiae deletion strains, locus YLR342W, strain FKS1, stronger effect = lower value 1.01 | S. cerevisiae deletion strains, locus YLR357W, strain rsc2, stronger effect = lower value 1.02 | S. cerevisiae deletion strains, locus YLR370C, strain arc18, stronger effect = lower value 1 | S. cerevisiae deletion strains, locus YLR371W, strain rom2, stronger effect = lower value 0.974 | S. cerevisiae deletion strains, locus YLR384C, strain iki3, stronger effect = lower value 1.02 | S. cerevisiae deletion strains, locus YLR418C, strain cdc73, stronger effect = lower value 0.973 | S. cerevisiae deletion strains, locus YML016C, strain PPZ1, stronger effect = lower value 0.99 | S. cerevisiae deletion strains, locus YML032C, strain rad52, stronger effect = lower value 0.959 | S. cerevisiae deletion strains, locus YML120C, strain ndi1, stronger effect = lower value 0.993 | S. cerevisiae deletion strains, locus YML124C, strain tub3, stronger effect = lower value 0.981 | S. cerevisiae deletion strains, locus YMR058W, strain fet3, stronger effect = lower value 1 | S. cerevisiae deletion strains, locus YMR078C, strain ctf18, stronger effect = lower value 0.976 | S. cerevisiae deletion strains, locus YMR125W, strain sto1, stronger effect = lower value 1 | S. cerevisiae deletion strains, locus YMR129W, stronger effect = lower value 1 | S. cerevisiae deletion strains, locus YMR205C, strain PFK2, stronger effect = lower value 1.02 | S. cerevisiae deletion strains, locus YMR223W, strain ubp8, stronger effect = lower value 0.993 | S. cerevisiae deletion strains, locus YMR231W, strain pep5, stronger effect = lower value 1.02 | S. cerevisiae deletion strains, locus YMR263W, strain SAP30, stronger effect = lower value 0.988 | S. cerevisiae deletion strains, locus YMR307W, strain GAS1, stronger effect = lower value 1.05 | S. cerevisiae deletion strains, locus YNL067W, strain RPL9B, stronger effect = lower value 0.971 | S. cerevisiae deletion strains, locus YNL071W, strain lat1, stronger effect = lower value 0.99 | S. cerevisiae deletion strains, locus YNL128W, strain TEP1, stronger effect = lower value 0.983 | S. cerevisiae deletion strains, locus YNL153C, strain GIM3, stronger effect = lower value 0.961 | S. cerevisiae deletion strains, locus YNL183C, strain NPR1, stronger effect = lower value 1 | S. cerevisiae deletion strains, locus YNL209W, strain ssb2, stronger effect = lower value 0.998 | S. cerevisiae deletion strains, locus YNL233W, strain BNI4, stronger effect = lower value 1.01 | S. cerevisiae deletion strains, locus YNL248C, strain rpa49, stronger effect = lower value 0.998 | S. cerevisiae deletion strains, locus YNL250W, strain rad50, stronger effect = lower value 0.968 | S. cerevisiae deletion strains, locus YNL271C, strain bni1, stronger effect = lower value 0.982 | S. cerevisiae deletion strains, locus YNL298W, strain CLA4, stronger effect = lower value 0.986 | S. cerevisiae deletion strains, locus YNL307C, strain MCK1, stronger effect = lower value 0.96 | S. cerevisiae deletion strains, locus YNL322C, strain KRE1 (second series), stronger effect = lower value 0.997 | S. cerevisiae deletion strains, locus YNL322C, strain KRE1, stronger effect = lower value 0.989 | S. cerevisiae deletion strains, locus YNR049C, strain mso1, stronger effect = lower value 1 | S. cerevisiae deletion strains, locus YNR052C, strain pop2, stronger effect = lower value 0.973 | S. cerevisiae deletion strains, locus YOL006C, strain TOP1, stronger effect = lower value 0.933 | S. cerevisiae deletion strains, locus YOL012C, strain htz1 0.916 | S. cerevisiae deletion strains, locus YOL147C, strain pex11, stronger effect = lower value 0.982 | S. cerevisiae deletion strains, locus YOR001W, strain rrp6, stronger effect = lower value 0.996 | S. cerevisiae deletion strains, locus YOR061W, strain CKA2, stronger effect = lower value 0.967 | S. cerevisiae deletion strains, locus YOR069W, strain VPS5, stronger effect = lower value 0.995 | S. cerevisiae deletion strains, locus YOR070C, strain gyp1, stronger effect = lower value 0.997 | S. cerevisiae deletion strains, locus YOR080W, strain dia2, stronger effect = lower value 1.01 | S. cerevisiae deletion strains, locus YOR083W, strain WHI5, stronger effect = lower value 1.01 | S. cerevisiae deletion strains, locus YOR106W, strain vam3, stronger effect = lower value 1.02 | S. cerevisiae deletion strains, locus YOR136W, strain idh2, stronger effect = lower value 0.977 | S. cerevisiae deletion strains, locus YOR144C, strain elg1, stronger effect = lower value 0.99 | S. cerevisiae deletion strains, locus YOR184W, strain ser1, stronger effect = lower value 0.97 | S. cerevisiae deletion strains, locus YOR231W, strain MKK1, stronger effect = lower value 1.05 | S. cerevisiae deletion strains, locus YOR265W, strain rbl2, stronger effect = lower value 0.998 | S. cerevisiae deletion strains, locus YOR270C, strain vph1, stronger effect = lower value 1.03 | S. cerevisiae deletion strains, locus YOR290C, strain snf2, stronger effect = lower value 0.997 | S. cerevisiae deletion strains, locus YOR316C, strain cot1, stronger effect = lower value 0.96 | S. cerevisiae deletion strains, locus YPL051W, strain arl3, stronger effect = lower value 1 | S. cerevisiae deletion strains, locus YPL055C, strain LGE1, stronger effect = lower value 0.94 | S. cerevisiae deletion strains, locus YPL078C, strain atp4, stronger effect = lower value 1.01 | S. cerevisiae deletion strains, locus YPL106C, strain sse1, stronger effect = lower value 1.01 | S. cerevisiae deletion strains, locus YPL240C, strain hsp82, stronger effect = lower value 0.997 | S. cerevisiae deletion strains, locus YPL256C, strain CLN2, stronger effect = lower value 1.01 | S. cerevisiae deletion strains, locus YPR119W, strain clb2, stronger effect = lower value 0.985 | S. cerevisiae deletion strains, locus YPR141C, strain kar3, stronger effect = lower value 0.966 | S. cerevisiae deletion strains, locus YPR163C, strain tif3, stronger effect = lower value 0.983 | S. cerevisiae deletion strains, locus YPR167C, strain met16, stronger effect = lower value 0.98 | S. cerevisiae deletion strains, strain wtn01, stronger effect = lower value 1.01 | S. cerevisiae strains, strain wild type, stronger effect = lower value 0.977
